PubChem BioAssay (EPA / NIEHS)
Activity calls are given as the source filed them. The calls were made as follows: active = hit-call score of the fitted dose curve at least 0.9, where 1 is the maximum; inactive = score below 0.9.

read-out: Interleukin 17A (IL17A), IL17A (gene 3605); assay: BSK_BT_xIL17A: BioMAP Diversity Plus: BT Assay for Interleukin 17A (IL17A) Biomarker Activity (AID 2284229); conditions: primary human B cells with PBMC
Protocol: BSK_BT is a cell-based, multiplexed-readout assay that uses B cell and peripheral blood mononuclear cells, a human vascular primary cell co-culture, with measurements taken at 24 hours after chemical dosing in a microplate: 96-well plate.BSK_BT_xIL17A is an assay component measured in the BSK_BT assay. It measures secreted IL-17A related to regulation of gene expression using LumineX xMAP technology.Data from the assay component BSK_BT_xIL17A was analyzed at the endpoint, BSK_BT_xIL17A, in the positive analysis fitting direction relative to DMSO as the negative control and baseline of activity. Using a type of cytokine quantitation reporter, gain or loss-of-signal activity can be used to understand protein changes. To generalize the intended target to other relatable targets, this assay endpoint is annotated to the 'cytokine' intended target family, where the subfamily is 'interleukins'.
The levels of cell surface (or secreted, indicated by the prefix "s") biomarker endpoints were measured by ELISA. Overt cytotoxicity to cells in confluent adherent cultures (all systems other than the BT system) was assessed by measuring total protein levels using sulforhodamine B (SRB) staining in parallel cultures at the time of biomarker measurements, indicated as SRB endpoints. For proliferation assays for adherent cell types, individual cell types are cultured at sub-confluence and relative cell numbers quantified by SRB staining at time points optimized for each system (48 h: 3C and CASM3C systems; 72 h: BT and HDF3CGF systems; 96 h: SAg system). SRB was performed by staining cells with 0.1% SRB after fixation with 10% TCA and reading wells at 560 nm.Viability and proliferation of PBMC (T cells) was quantified by Alamar Blue reduction for the SAg and BT systems. For PBMC viability (referred to as PBMC Cytotoxicity within the assay endpoint names), cells were plated (75,000/well in a 96-well plate) and then chemical samples added for 1 h before addition of activators, SEB and TSST-1 (20 ng/mL final concentration each). Cells were incubated for 90 h. Then, Alamar Blue (20 uL/well) (Invitrogen, Cat DAL1100) was added for 6 h, and the plates were read with a fluorescence microplate reader at 546/580 nm (excitation/emission). For PBMC proliferation, cells were plated and activated as above but incubated for only 16 h prior to addition of Alamar Blue. Plates were read after 6 h.

AC50, active:
COc1ccc(CCN2CCC(Nc3nc4ccccc4n3Cc3ccc(F)cc3)CC2)cc1 3.17 µM
CCC(C)c1cc([N+](=O)[O-])cc([N+](=O)[O-])c1OC(=O)OC(C)C (stereo not drawn) 30.7 µM
CN(C)C(=S)SC(=S)N(C)C 0.367 µM
CC(C)(C)CC(C)(C)c1ccc(OCCOCC[N+](C)(C)Cc2ccccc2)cc1 8.48 µM
Oc1c(Cl)cc(Cl)c(Cl)c1Cc1c(O)c(Cl)cc(Cl)c1Cl 2.48 µM
CC(=O)C1(C)CC2=C(CCCC2(C)C)CC1C (stereo not drawn) 26 µM
CC(=O)Nc1ccc(C(=O)CCl)cc1 2.25 µM
CCCCN(CCCC)C(=O)N(CCCC)CCCC 14.5 µM

outcome, inactive:
C=C(C)C(=O)OCCOCCOCCOCCOC(=O)C(=C)C
CC(=O)c1c(C)c([N+](=O)[O-])c(C(C)(C)C)c([N+](=O)[O-])c1C
Cc1cc(CCC(=O)OCCOCCOCCOC(=O)CCc2cc(C)c(O)c(C(C)(C)C)c2)cc(C(C)(C)C)c1O
CCCCOC(=O)CCCCCCCC(=O)OCCCC
CN(c1nccc(=O)[nH]1)C1CCN(c2nc3ccccc3n2Cc2ccc(F)cc2)CC1
C[C@@H]1CCN(C(=O)[C@H](CCCN=C(N)N)NS(=O)(=O)c2cccc3c2NC[C@H](C)C3)[C@@H](C(=O)O)C1
C1=CC2C3C=CC(C3)C2C1 (stereo not drawn)
c1ccc2cc(Nc3ccc(Nc4ccc5ccccc5c4)cc3)ccc2c1
CCCCCC(C=O)=Cc1ccccc1
CCN(CC)C(=O)N(CC)CC
CCCCCCCCCCCCCCCC(=O)OC/C=C(C)/C=C/C=C(C)/C=C/C1=C(C)CCCC1(C)C
C=C(C)C(=O)OCCOCCOCCOC(=O)C(=C)C
O=C1OC2(c3ccccc31)c1ccc(O)c(Br)c1Oc1c2ccc(O)c1Br
CC(C)(N=C=O)c1cccc(C(C)(C)N=C=O)c1
C=C(C)[C@H]1CC=C(C)C(=O)C1
CC(C=O)Cc1ccc(C(C)(C)C)cc1 (stereo not drawn)
O=C1c2ccccc2C(=O)c2c(O)ccc(O)c21
c1ccc(CCc2ccccc2)cc1
CSCCC=O
CC1(C)C2=CCCC(C)(C)[C@]23CC[C@H]1C3
Clc1cc(Cl)c(-c2c(Cl)c(Cl)cc(Cl)c2Cl)cc1Cl
COc1cc(Cl)c(OC)cc1N
IC(I)I
CS(=O)(=O)c1ccc(C2=C(c3ccccc3)C(=O)OC2)cc1
CN(C)C(=O)Nc1ccc(Oc2ccc(Cl)cc2)cc1
CC=Cc1ccc(OCC)c(O)c1
COc1ccc(OC)c(N=Nc2c(O)ccc3ccccc23)c1
C=C(C)C(=O)OCC(CC)(COC(=O)C(=C)C)COC(=O)C(=C)C
O=C1OC[C@H](Cc2cccc(O)c2)[C@H]1Cc1cccc(O)c1
c1ccc(Oc2ccccc2)cc1
